Here are results for eight molecules from PubChem BioAssay (Tox21).

Assay [1] in a line: A CellTox Green Cytotoxicity Assay to monitor cytotoxicity in HepG2 cells - 24 hour (AID 1224878). Also: nearly all actives have a fitted effect of over 45% in size. The method in brief: (§1)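 Cytotoxicity was tracked as dead-cell DNA fluorescence in HepG2 cells treated with test compounds at 37 C; each time-point value comes from one kinetic series spanning 0, 8, 16, 24, 32 and 40 h.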
Assay [2] can be described thus: A CellTox Green Cytotoxicity Assay to monitor cytotoxicity in HEK293 cells - 32 hour (AID 1224881). Also: nearly all actives have a fitted effect of over 40% in size. The method in brief: (§2)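 Real-time, in one plate: 600 HEK293 cells/well with dead-cell DNA dye, pinned compound after 5 h, 37 C incubation over 40 h; viable cells give no appreciable fluorescence.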
The nature of assay [3]: A CellTox Green Cytotoxicity Assay to monitor cytotoxicity in HepG2 cells - 0 hour (AID 1224882). Also: nearly all actives have a fitted effect of over 35% in size. Summed up: as §1
A short description of assay [4]: A CellTox Green Cytotoxicity Assay to monitor cytotoxicity in HepG2 cells - 32 hour (AID 1224883). Also: nearly all actives have a fitted effect of over 50% in size. Summed up:
as §1

The nature of assay [5]: A CellTox Green Cytotoxicity Assay to monitor cytotoxicity in HEK293 cells - 8 hour (AID 1224884). Also: nearly all actives have a fitted effect of over 35% in size. The method in brief: as §2
Assay [6] can be described thus: qHTS RealTime-Glo MT Cell Viability Assay in HepG2 cells - 16 hour (AID 1224885). Also: nearly all actives have a fitted effect of over 50% in size. The method in brief:
(§3)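 qHTS, HepG2, 600 cells/well, RealTime-Glo (NanoLuc + prosubstrate) added with cells; 5 h preincubation; DMSO compound addition; 37 C; luminescence at 0/8/16/24/32/40 h.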
A general note: In qHTS, concentration-response curves come from the screen itself.

A short description of assay [7]: qHTS RealTime-Glo MT Cell Viability Assay in HEK293 cells - 24 hour (AID 1224886). Also: top concentration of the series differs between compounds; nearly all actives have a fitted effect of over 50% in size. Summed up: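 Assay medium contained NanoLuc luciferase plus cell-permeant prosubstrate, added with HEK293 cells at 600 cells/well. After 5 h at 37 C/5% CO2 compounds were added; plates stayed at 37 C for 40 h with serial luminescence reads.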
The nature of assay [8]: qHTS RealTime-Glo MT Cell Viability Assay in HEK293 cells - 8 hour (AID 1224887). Also: top concentration of the series differs between compounds; nearly all actives have a fitted effect of over 50% in size. The method in brief: (§4)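 Kinetic, non-lysing viability readout. Seed HEK293 (600/well) with reagent, incubate 5 h at 37 C/5% CO2, pin 23 nL compound in DMSO, incubate at 37 C, read luminescence at 0, 8, 16, 24, 32, 40 h.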
Assay [9] can be described thus: A CellTox Green Cytotoxicity Assay to monitor cytotoxicity in HEK293 cells - 16 hour (AID 1224888). Also: nearly all actives have a fitted effect of over 35% in size. Summed up: as §2
The nature of assay [10]: qHTS RealTime-Glo MT Cell Viability Assay in HepG2 cells - 0 hour (AID 1224889). Also: nearly all actives have a fitted effect of over 50% in size. The method in brief: as §3
Assay [11] can be described thus: A CellTox Green Cytotoxicity Assay to monitor cytotoxicity in HepG2 cells - 8 hour (AID 1224890). Also: nearly all actives have a fitted effect of over 45% in size. The method in brief: as §1
Assay [12] can be described thus: qHTS assay to identify small molecule antagonists of the estrogen receptor alpha (ER-alpha) signaling pathway using the BG1 cell line in the presence of 0.1 nM 17-beta-estradiol - cell viability counter screen (AID 1259241). Also: nearly all actives have a fitted effect of over 40% in size. The method in brief: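 Following 5 days in phenol red-free medium with charcoal-stripped serum, VM7Luc4E2 cells received test compounds alongside 0.1 nM 17beta-estradiol (final) at 37C for 22 hr. Live cells were then quantified via protease-substrate fluorescence.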

Assay [13] can be described thus: qHTS assay to identify small molecule antagonists of the androgen receptor (AR) signaling pathway using the MDA cell line in the presence of 0.5 nM R1881 - cell viability counter screen (AID 1259242). Also: nearly all actives have a fitted effect of over 45% in size. Summed up: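 Cells seeded at 3,000/well and allowed 5 hr at 37C, 0% CO2 before compound transfer and R1881 (0.5 nM final) addition; 16 hr later, live-cell protease fluorescence indicated cytotoxicity.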

For assay [14], the target named is Androgen receptor (Homo sapiens) (UniProt P10275). Nature of the assay: qHTS assay to identify small molecule antagonists of the androgen receptor (AR) signaling pathway using the MDA cell line in the presence of 0.5 nM R1881 (AID 1259243). Also: nearly all actives have a fitted effect of over 50% in size. The method in brief:
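Luminescence from an AR/GR-responsive MMTV-luciferase construct in MDA-kb2 breast carcinoma cells, read 30 min after ONE-Glo, following 16 hr co-treatment with compounds and 0.5 nM R1881.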

The nature of assay [15]: qHTS assay to identify small molecule phospholipidosis (PLD) inducers (AID 1259344; active = well fitted curve in the direction sought with a large enough effect; an effect the other way counts as inactive or inconclusive). Summed up:
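Cells (HepG2, 900 per well) attach for 4 h, receive LipidTOX Red and compound together, incubate 24 h at 37 C, are fixed 30 min with paraformaldehyde/Hoechst, then imaged at one site per well.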

Assay [16] can be described thus: qHTS assay to identify small molecule HDAC inhibitors (AID 1259364). Also: potency is read from the fitted curve at half-maximal effect.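 Also: wild-type HCT-116 cells with endogenous class I/II HDAC activity; nearly all actives have a fitted effect of over 45% in size.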 The method in brief:
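HCT-116 wt cells, 1,500/well, overnight attach. Compounds (DMSO) 2 h, 37 °C. HDAC-Glo I/II, 30 min RT. Luminescence.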

The nature of assay [17]: qHTS assay to identify small molecule HDAC inhibitors - cell viability counter screen (AID 1259365). The method in brief: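 HCT-116 wild-type, overnight attachment; 2hr drug exposure, 37C; CellTiter-Glo luminescent ATP readout after 30min RT.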
Assay [18] deals with Estrogen receptor (Homo sapiens) (UniProt P03372). Nature of the assay: qHTS assay to identify small molecule antagonists of the estrogen receptor alpha (ER-alpha) signaling pathway using the BG1 cell line in the presence of 0.1 nM 17-beta-estradiol (AID 1259244). Also: nearly all actives have a fitted effect of over 50% in size. The method in brief: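 Luciferase signal from VM7Luc4E2 ERE-reporter cells, co-dosed with test compound and 0.1 nM final 17beta-estradiol for 22 h, read with ONE-Glo.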
Chain of Estrogen receptor (Homo sapiens) (P03372 whole entry, looked up): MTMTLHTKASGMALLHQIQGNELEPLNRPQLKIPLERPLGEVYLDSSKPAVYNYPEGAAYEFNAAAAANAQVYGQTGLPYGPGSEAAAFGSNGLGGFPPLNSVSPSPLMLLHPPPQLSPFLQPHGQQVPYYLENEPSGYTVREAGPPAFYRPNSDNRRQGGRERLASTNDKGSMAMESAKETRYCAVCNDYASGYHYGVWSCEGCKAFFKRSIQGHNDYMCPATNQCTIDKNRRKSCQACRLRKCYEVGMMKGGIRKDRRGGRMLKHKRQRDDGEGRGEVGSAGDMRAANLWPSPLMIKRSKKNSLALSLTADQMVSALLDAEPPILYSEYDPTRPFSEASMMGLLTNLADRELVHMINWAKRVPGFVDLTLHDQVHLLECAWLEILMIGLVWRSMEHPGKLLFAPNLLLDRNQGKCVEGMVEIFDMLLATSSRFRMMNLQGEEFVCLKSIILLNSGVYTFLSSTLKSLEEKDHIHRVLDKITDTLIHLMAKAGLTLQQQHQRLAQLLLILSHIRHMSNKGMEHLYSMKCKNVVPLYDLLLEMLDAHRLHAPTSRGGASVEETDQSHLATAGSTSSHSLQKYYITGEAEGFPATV

A short description of assay [19]: qHTS RealTime-Glo MT Cell Viability Assay in HEK293 cells - 0 hour (AID 1224880). The method in brief: as §4
The nature of assay [20]: A CellTox Green Cytotoxicity Assay to monitor cytotoxicity in HepG2 cells - 40 hour (AID 1224879). Also: nearly all actives have a fitted effect of over 40% in size. Summed up:
as §1

SMILES strings stand for the structures. Unmarked numbers belong to inactive results. Results filed as inconclusive are left out. Active and inactive are the calls of the source. Unless noted, calls follow the shape of the dose curve; as a rule, active = well fitted curve in the direction sought with a large enough effect in the repeat runs; inconclusive = weak or mixed curves; inactive = no such curve, though single readings can be large; an effect the other way counts as inactive or inconclusive.

Chain of Androgen receptor (Homo sapiens) (P10275 whole entry, looked up): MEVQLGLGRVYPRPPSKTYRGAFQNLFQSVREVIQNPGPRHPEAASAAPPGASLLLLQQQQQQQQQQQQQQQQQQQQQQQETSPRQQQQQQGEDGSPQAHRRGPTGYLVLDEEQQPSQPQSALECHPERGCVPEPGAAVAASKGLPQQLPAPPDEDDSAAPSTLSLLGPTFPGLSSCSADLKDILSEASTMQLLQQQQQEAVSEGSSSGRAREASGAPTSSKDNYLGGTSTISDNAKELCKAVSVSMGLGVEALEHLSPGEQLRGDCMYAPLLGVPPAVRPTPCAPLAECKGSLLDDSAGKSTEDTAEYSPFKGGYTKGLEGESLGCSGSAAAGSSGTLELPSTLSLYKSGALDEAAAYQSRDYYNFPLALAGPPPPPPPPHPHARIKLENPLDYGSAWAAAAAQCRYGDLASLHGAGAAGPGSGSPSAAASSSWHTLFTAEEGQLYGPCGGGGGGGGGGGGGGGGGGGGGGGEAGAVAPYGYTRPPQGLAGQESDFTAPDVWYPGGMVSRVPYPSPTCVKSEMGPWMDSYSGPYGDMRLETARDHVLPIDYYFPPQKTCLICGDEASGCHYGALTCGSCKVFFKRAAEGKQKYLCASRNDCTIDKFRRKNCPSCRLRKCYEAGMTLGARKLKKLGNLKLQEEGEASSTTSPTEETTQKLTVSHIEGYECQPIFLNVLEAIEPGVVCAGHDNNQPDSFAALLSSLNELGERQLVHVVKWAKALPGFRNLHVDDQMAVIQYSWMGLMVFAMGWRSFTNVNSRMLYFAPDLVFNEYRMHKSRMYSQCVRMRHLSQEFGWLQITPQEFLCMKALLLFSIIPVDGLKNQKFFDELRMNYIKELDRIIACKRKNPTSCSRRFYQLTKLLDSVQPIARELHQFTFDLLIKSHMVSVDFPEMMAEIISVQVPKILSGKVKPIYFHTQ

Consider `C/C(=N\O)c1ccc(OCC(=O)N2CCCCC2)cc1`, for which the Potency entry in assay [1], in assay [2], in [3], in assay [4], in [5] and in assay [9] was “inactive” each time. The Potency result in assay [10], in assay [11], in assay [14] and in [15] was “inactive” in each case. The molecule was called inactive in assay [6], in assay [7], in assay [8], in [12], in [13] and in assay [17]. Further, the Potency in [16] was 8.41 µM (active).
With `Cc1ccc(Br)cc1`, the Potency entry in assay [1], in assay [2], in [3], in assay [4], in assay [5] and in assay [9] was “inactive” in each case. The Potency result in assay [10], in assay [11] and in [16] was “inactive” in each case. Moreover, the molecule was called inactive in assay [7], in assay [8], in [12], in assay [13], in assay [18] and in [17].
On to `CCCCCCCOC(C)=O`, for which the Potency result in assay [1], in assay [19], in assay [2], in assay [3], in [4] and in [9] was “inactive” in each case. Besides, the Potency entry in assay [10], in assay [11] and in assay [16] was “inactive” in each case. The call in assay [6], in assay [7], in [8], in assay [12], in assay [13] and in assay [18] was inactive. Also, in [17], the outcome was inactive.
As for `CCOC(=O)c1ccc(N(C)C)cc1`, the Potency result in assay [1], in [19], in [2], in [3], in assay [4] and in assay [5] was “inactive” throughout. Besides, the Potency result in [9], in assay [10] and in assay [11] was “inactive” throughout. For the same molecule, the call in [8], in assay [12], in assay [13] and in assay [17] was inactive. The Potency in assay [16] is 9.69 µM (active).
`CCCOc1ccc(C(=O)OCCN(CC)CC)cc1N`: the Potency result in [20], in [19], in assay [2], in assay [3], in [4] and in assay [5] was “inactive” in each case. Moreover, the Potency result in [9], in [10], in assay [11], in assay [15] and in assay [16] was “inactive” each time. Moreover, the outcome in [6], in [7], in assay [8], in assay [12], in assay [13] and in assay [17] was inactive.
On to `COc1ccc(Cl)cc1C`, for which the Potency result in [1], in assay [2], in [3], in assay [4], in assay [5] and in assay [9] was “inactive” in each case. For the same molecule, the Potency entry in [10], in [11] and in assay [16] was “inactive” each time. The call in assay [6], in assay [7], in [8], in [12], in [13] and in assay [17] was inactive.
For `N#Cc1ccccc1C#N`, the Potency entry in [20], in assay [19], in assay [2], in [3], in assay [4] and in assay [5] was “inactive” in each case. Besides, the Potency entry in [9], in [10], in [11], in assay [14] and in assay [16] was “inactive” each time. Moreover, the molecule was classed as inactive in assay [6], in assay [7], in [8], in assay [12] and in [13].
With `COC(=O)c1ccccc1Cl`, the Potency result in assay [1], in assay [2], in [3], in assay [4], in [5] and in assay [9] was “inactive” in each case. Further, the Potency result in [10], in assay [11] and in assay [16] was “inactive” in each case. Also, the call in [6], in assay [7], in assay [8], in [12], in [13] and in [17] was inactive.
